Source: PubChem BioAssay (National Center for Advancing Translational Sciences (NCATS))
An excerpt weighted towards active compounds, which were near 12% of everything screened.
Sfp PPTase inh = Sfp phosphopantetheinyl transferase inhibition | hit rate 3.5% among 310,000 | Biochemical Sfp PPTase activity, qHTS | Potency, µM, inactives show largest response in the series, negative = inhibition, usual class: inhibitors;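 also: the enzyme is Sfp with the accession as filed and its product quenches rhodamine fluorescence; 0% = enzyme reaction without inhibitor and -100% = no enzyme wells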
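Buffer: 50 mM Hepes-Na pH 7.6, 10 mM MgCl2, 0.01% Nonidet P-40, 0.01% BSA. Enzyme 15 nM, pre-exposed to compound 15 min; substrates then added and fluorescence change tracked over 30 min.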
G9a inh = G9a (human) methyltransferase inhibition; Potency, µM (top dose mostly 102 µM), for inactives: top-dose activity, negative = inhibition, usual class: inhibitors; G9a H3K9 monomethylation, AlphaScreen, 2 h; AID 504332; hit rate 8.8% among 350,000; also: % is scaled to controls: 0 for no effect and ±100 for the full control effect; nearly all actives have a fitted effect of over 75% in size
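AlphaScreen detection with an anti-monomethyl H3K9 antibody quantified product after a 2 h room-temperature reaction containing 500 nM biotinylated H3K9 peptide, 20 µM SAM and 20 nM enzyme, which had been preincubated 15 min with compound.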
JMJD2A Tudor inh = blocks the human JMJD2A Tudor domain | O75164 | AlphaScreen JMJD2A-Tudor / H3K4me3 peptide binding | Potency, µM (series often up to 114 µM), for the others: top-dose activity change, negative = inhibition, usual class: inhibitors | hit rate 4.4% among 390,000 | AID 504339; also: % is scaled to controls: 0 for no effect and ±100 for the full control effect; nearly all actives have a fitted effect of over 50% in size
BAZ2B block = blocks human BAZ2B; Potency, µM (titrated, usually from 114 µM), for the others: at the top dose activity change, negative = inhibition, usual class: inhibitors; AID 504333; AlphaScreen BAZ2B-H3K14Ac peptide displacement; hit rate 4.4% among 360,000; Q9UIF8; also: % is scaled to controls: 0 for no effect and ±100 for the full control effect; nearly all actives have a fitted effect of over 60% in size
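Inhibition is scored as reduced AlphaScreen emission. The BAZ2B/b-H3(5-23)K14Ac complex (50 nM each) in PBS pH 7.4, 0.01% Tween-20 meets compound (up to 110 uM) for 30 min at RT before bead addition.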
HP1b chromo inh = blocks HP1-beta chromodomain binding to methylated histone tails; P83916; Potency, µM (titrated, usually from 114 µM), for the others: at the highest dose activity change, negative = inhibition, hits mostly inhibitors; hit rate 0.56% among 390,000; AlphaScreen HP1-beta / biotin-H3K9me3 peptide binding; also: nearly all actives have a fitted effect of over 70% in size
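AlphaScreen: HP1-beta (50 nM) preformed 30 min with biotin-H3(1-18)K9me3 peptide (50 nM) in PBS pH 7.4, 0.01% Tween-20. Compound added for 30 min at RT, then streptavidin donor/nickel chelate acceptor beads (10 ug/mL) for 30 min.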
L3MBTL1 inh = blocks human L3MBTL1; Q9Y468; AlphaScreen L3MBTL1–H3K9me1 peptide binding; Potency, µM (doses to about 57.1 µM), inactives show top-dose activity, negative = inhibition, hits mostly inhibitors; hit rate 0.66% among 230,000; AID 485360; also: % is scaled to controls: 0 for no effect and ±100 for the full control effect; nearly all actives have a fitted effect of over 60% in size
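L3MBTL1 50 nM + b-AHA-H3(1-15)K9me1 75 nM, 30 min RT; compound added, 30 min RT; streptavidin donor/Ni-chelate acceptor beads 10 ug/mL each final, 30 min RT dark; AlphaScreen read.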
Numbers without * were called inactive; u = inconclusive; x = not tested or not shown; [ ] = remark or other dose. Calls follow the shape of the dose curve; as a rule, active = well fitted curve in the direction sought with a large enough effect; inconclusive = small, poorly fitted or top-dose-only effect, or another doubt; inactive = no such curve, though single readings can be large; an effect the other way counts as inactive or inconclusive. Potency is read from the fitted curve at half-maximal effect.

SMILES | Sfp PPTase inh | G9a inh | JMJD2A Tudor inh | BAZ2B block | HP1b chromo inh | L3MBTL1 inh
Cc1ccc(N(CCC#N)C(=O)COC(=O)c2cc(C)no2)cc1 | x | 22µM* | -13% | 10% | 14% | -3%
Cc1cc(O)c(CN2CCN(S(=O)(=O)c3cccs3)CC2)cc1C(C)C | x | -7%[12.7 µM] | -24% | -25% | 29% | -9%
Cc1ccccc1CN1C[C@@H]2C[C@@H](c3cnc(N4CCOCC4)s3)N3CCC[C@@]23C1=O | 50µM* | 35µM* | -20% | -29% | 13% | -5%
O=C(Cc1nc(-c2ccc([N+](=O)[O-])cc2)cs1)Nc1ccccc1 | -9% | x | -13% | -34% | 7% | -7%
CC(C)N=c1scc(-c2cccs2)n1/N=C/c1ccc(O)c(O)c1O | 11µM* | 4µM* | 22µM* | 32µM* | 25µM* | u
O=C(CN1CCN(c2ccc(O)cc2)CC1)NCC(=O)Nc1ccc(F)c(F)c1F | x | u | 45µM* | -2% | u | -5%
C[C@H](CO)N1C[C@H](C)[C@@H](CN(C)S(C)(=O)=O)Oc2c(NC(=O)c3ccncc3)cccc2C1=O | x | x | -17% | x | 37% | 5%
CC(C)Oc1ccc(CNC(=O)Cc2ccc(NC(=O)N3CCSc4ncccc43)cc2)cc1 | x | 0%[59 µM] | -5% | -12% | 39% | x
CCOC(=O)/C(=N/Nc1ccccc1OC)N1CCCc2ccccc21 | 3% | 2.5µM* | -3% | -16% | 41% | -9%
O=C(C1=C(O)C(=O)N(c2ncccn2)C1c1ccc(Cl)cc1)c1ccco1 (stereo not drawn) | -5% | x | -22% | 71µM* | 18% | -50%
Cc1ccc(CNC(=O)c2cc3c(=O)n(C)c4ccccc4c3n2C)o1 | 56µM* | u | -11% | 13% | 30% | x
COC(=O)C1=C2SC(C)C(=O)N2C(N)=C(C#N)C1c1cc(OC)c(OC)c(OC)c1 (stereo not drawn) | 35µM* | u | 0% | -7% | 33% | -2%
COCCNC(=O)CCC(=O)NNc1nc2ccccc2c2nc(C)nn12 | 3% | 15% | 79µM* | 4% | 33% | x
Cc1[nH][nH]c(=O)c1C(c1ccccc1[N+](=O)[O-])C(C#N)C#N (stereo not drawn) | -66% | 40µM* | -18% | -17% | 16% | x
Cc1ccc(-c2nnc(OCc3cccnc3)c3ccccc23)cc1 | -9% | -1% | -17% | -18% | 23% | -10%
Cc1ccc(N(CCC#N)C(=O)COC(=O)c2cc(C)oc2C)cc1 | x | 3%[2.33 µM] | -15% | -31% | 20% | -10%
O=C(/C=C/c1ccco1)Nc1cccnc1 | 25µM* | x | -4% | -36% | 45% | -15%
COc1ccc(-c2nc3sc(CCNC(=O)C(=O)Nc4c(C)cccc4C)c(C)n3n2)cc1 | x | -2%[59 µM] | -11% | -2% | 44% | x
O=C(COc1ccc(F)cc1)Nc1cc(Cl)ccc1-n1cncn1 | x | 56µM* | -11% | 9% | 12% | 9%
COC(=O)c1ccccc1NC(=O)C1=CC(c2ccc(C)cc2)=NS(=O)(=O)N1C | x | 13µM* | u | u | -9% | x
CC(=O)c1sc(NC(=O)CCCOc2ccc(Cl)cc2)nc1C | 8% | u | -19% | 79µM* | 28% | 6%
C[C@H]1COC(=O)[C@H](Cc2ccccc2)NC(=O)[C@@H](C)COC(=O)[C@H](Cc2ccccc2)NC1=O | 7% | x | x | x | x | x
CC(=O)Nc1ccc(NS(=O)(=O)c2ccc(Cl)s2)cc1 | 8% | 24%[12.7 µM] | -13% | -21% | 31% | -1%
CCOc1ccc(CCNc2nc3ccc(C)cc3n3cnnc23)cc1OCC | 12% | -1% | -20% | -10% | 43% | x
COc1cccc(-c2noc(Cn3nc(C)c([N+](=O)[O-])c3C)n2)c1 | 35µM* | 40µM* | -12% | 0% | -12% | -6%
COc1ccccc1CNC(=O)c1cccc(NC(=O)N2CCSc3ncccc32)c1 | x | 2%[59 µM] | 0% | -12% | 30% | x
CCOC(=O)N1CCN(C(=O)c2ccc(CS(=O)(=O)c3ccccc3OC)o2)CC1 | 79µM* | 22%[59 µM] | 0% | 7% | 33% | 8%
